# Screening results deposited in PubChem by several laboratories.
# In the library only some 2.9% were active in any assay of this set; here they are far more common.
# ABHD5-PLIN5 inh = inhibitors of human ABHD5-perilipin-5 interaction. Q00G26+Q8WTS1. Split G. princeps luciferase complementation, luminescence, 4 h. inhibition, % at 4 µM. 360,000 tested, 0.78% active;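 active = inhibition above the mean inhibition across every tested compound plus 3 SD, cut at about 22% in these data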;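 also: 0% = DMSO only wells and the 100% control is not disclosed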
# Myeloid diff 2 = promotes myeloid progenitor differentiation; calls only at 10 µM; 360,000 tested, 1% active; ER-HoxA9 myeloid progenitors, lysozyme-GFP differentiation, flow cytometry;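 active = normalized GFP-positive differentiation at or above the plate's own cutoff, the solvent-only control mean plus 3 SD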;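 also: cells exposed to compound for four days before flow analysis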
# H9c2 protect = modulators protecting cardiomyocytes from myocardial damage; protection from H2O2 cell death, % at 20 µM; 360,000 tested, 0.63% active; H9c2 cardiomyocytes, H2O2 injury protection, ATPLite, 2 h; AID 588492;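 active = compounds giving at least 50% protection of heart cells from peroxide-induced death in the single-dose screen, raw or plate-pattern-corrected value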;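 also: 0% = DMSO wells with peroxide and 100% = DMSO wells without peroxide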
# HGIII-sPLA2 inh = Blocks human group III sPLA2 activity. Q9NZ20. 370,000 tested, 0.56% active. inhibition, % at 12.2 µM. QFRET BODIPY PC-A2 liposome hydrolysis, fluorescence;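 active = inhibition above mean plus 3 SD of compounds lying within the high and low control bounds, cut at about 19% in these data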;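 also: 0% = median of test compound wells and 100% = no enzyme DMSO wells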
# Target sequence (Q9NZ20 whole entry, looked up): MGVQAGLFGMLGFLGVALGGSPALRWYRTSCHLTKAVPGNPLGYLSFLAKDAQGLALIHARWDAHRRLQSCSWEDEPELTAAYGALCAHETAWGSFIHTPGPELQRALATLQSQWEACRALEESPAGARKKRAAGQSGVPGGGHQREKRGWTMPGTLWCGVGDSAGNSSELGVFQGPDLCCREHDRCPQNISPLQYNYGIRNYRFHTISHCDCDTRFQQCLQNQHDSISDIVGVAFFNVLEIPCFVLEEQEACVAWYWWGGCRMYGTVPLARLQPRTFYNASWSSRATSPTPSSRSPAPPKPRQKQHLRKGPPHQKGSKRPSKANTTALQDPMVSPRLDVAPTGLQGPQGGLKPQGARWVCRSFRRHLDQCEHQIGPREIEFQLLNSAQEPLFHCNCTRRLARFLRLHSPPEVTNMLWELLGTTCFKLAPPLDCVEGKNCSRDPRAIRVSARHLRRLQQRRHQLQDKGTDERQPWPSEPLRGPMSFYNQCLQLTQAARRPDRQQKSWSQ
# Rtt109 HAT inh = inhibitors of Candida albicans Rtt109/Vps75 histone acetyltransferase. purified Rtt109/Vps75, ThioGlo CoA-SH fluorescence, 4 h. inhibition, % at 34.9 µM. 330,000 tested, 0.16% active;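 active = inhibition of at least 50% in every replicate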
# DAGLB inh = diacylglycerol lipase beta (human) inhibition | AID 504411 | 340,000 tested, 0.059% active | inhibition, % at 5.17 µM | Q8NCG7 | HEK293T DAGLB membrane lysate, EnzChek fluorogenic substrate; in the data active = inhibition above about 34%;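 also: 0% = enzyme with vehicle and 100% = wells lacking enzyme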
# Myeloid diff CP1 = compounds promoting myeloid differentiation | shares compounds with Myeloid diff 2 | ER-HoxA9 myeloid progenitors, GFP/Mac1 double-positive flow | calls only | 2,300 tested, 2% active;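 active = share of green or green-and-red cells above 9 and 9% in run 1 or 4 and 3% in run 2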
# GFP autofluor = compound fluorescence in myeloid differentiation counter-screen; shares compounds with Myeloid diff 2; ER-HoxA9 myeloid progenitors, no estrogen, GFP autofluorescence flow cytometry; vehicle wells 0%, positive control 100%; fluorescence response, % (no concentration beside the values); 2,300 tested, 7.4% active;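 active = over 5% cells positive for green fluorescent reporter, or over 2% positive for both it and APC stain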;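 also: range taken on the double positive population between DMSO and positive control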
# Numbers without * were called inactive; i = inactive; ? = inconclusive; . = no result given; + = active, no number.
SMILES,ABHD5-PLIN5 inh,Myeloid diff 2,H9c2 protect,HGIII-sPLA2 inh,Rtt109 HAT inh,DAGLB inh,Myeloid diff CP1,GFP autofluor
CCOc1cc(CNCCCN2CCOCC2)cc(Cl)c1OCC(=O)NC(C)(C)C,-5.7,i,7.4,10.2,-0.5,-0.9,.,.
CCn1c(COc2ccc(=O)n(-c3ccccc3)n2)nnc1SCc1ccccc1C,-7.0,i,0.6,-7.6,-6.5,2.4,.,.
C#CCOCCOCCOCCNc1nc(N2CCN(C(=O)CCCCCCCCCCNC(=O)Cn3cc(CCCCCN)nn3)CC2)nc(N2CCN(C(=O)CCCCCCCCCCNC(=O)Cn3cc(CCCCCN)nn3)CC2)n1,20.6,i,4.4,.,?,2.5,.,.
Cc1cc2c(cc(C(=O)OCC(=O)NCc3ccco3)n2C)s1,4.6,i,0.0,-2.0,-90.2,0.1,.,.
CCCCc1ccc(NC(=O)N[C@H](C(=O)O)C(C)C)cc1,-4.3,i,1.6,-4.7,16.9,1.6,.,.
COc1ccc(-c2[nH]ncc2CN2CCCC2c2nonc2C)c(F)c1 (stereo unspecified),-4.1,i,-1.3,-3.8,-1.7,-2.9,.,.
O=C(Nc1nccs1)c1ccc(-c2ccc([N+](=O)[O-])cc2)o1,4.5,+,-7.5,-1.9,5.7,3.1,i,0.3
COc1cccc(NS(=O)(=O)c2cc3c(cc2C)N(C)CCO3)c1,1.0,i,-18.5,-7.8,11.6,2.2,.,.
CCOc1cc(CNc2ccc(Br)cc2)cc(Br)c1OCC(=O)NC(C)(C)C,4.0,.,-13.2,7.3,35.3,-11.5,i,0.3
CCNC(=O)NC1(C(=O)N2CCC(Cc3ccccc3)CC2)CCCCC1,1.6,+,-2.9,9.9,5.3,-1.8,i,0.7
COc1cc2c(cc1OC)C(O)=CC(=O)C2=O,-2.2,i,-9.1,7.3,.,3.7,.,.
COc1ccc(NC(=O)CCc2ccccc2)cc1S(=O)(=O)N1CCCCC1,4.9,i,0.5,-1.9,5.5,-4.1,.,.
Cc1ccc(NC(=O)c2ccnc(C(C)(C)C)c2)cc1,-1.1,i,1.5,-2.8,2.8,-2.7,i,0.2
Cn1c(N)nc2nc[nH]c2c1=S,-6.5,i,13.9,-1.6,-3.8,0.4,i,0.0
COc1cc(OC)c(/C=C2\C(=O)Nc3ccccc32)c(OC)c1,.,.,.,-0.9,.,.,.,.
O=C1CSC(=Nc2ccc(F)cc2)N1,5.5,+,0.7,-3.2,7.7,-0.1,i,0.3
CCc1ccc(NC(=O)COc2coc(CN3CCN(c4ccccc4)CC3)cc2=O)cc1,-1.8,i,-1.9,6.8,22.1,-1.4,.,.
O=C(NCCCN1CCCC1=O)c1ccccc1NS(=O)(=O)c1ccc(F)cc1,1.2,i,20.1,6.0,-5.1,-0.6,.,.
CCOc1cc(CNc2ccccc2)cc(Br)c1OCC(=O)NC(C)(C)C,-8.8,i,-16.9,4.1,.,-7.9,.,.
CC1CN(C(=O)COC(=O)c2nn(-c3ccccc3)c(=O)c3ccccc23)CC(C)O1 (stereo unspecified),3.8,i,2.6,2.3,.,-0.5,.,.
CCOC(=O)c1cnc2c(c(C)nn2CC)c1NCCN1CCOCC1,0.6,i,1.3,0.3,0.8,-0.2,.,.
CCOC(=O)C1CCN(Cc2cnc(Oc3ccc(Cl)cc3C)s2)CC1,-0.2,i,-5.7,-3.1,-0.8,-5.2,.,.
CCOc1ccc(/C=N/NC(=O)c2ccccc2Cl)cc1CN1CC2CC(C1)c1cccc(=O)n1C2 (stereo unspecified),15.5,i,3.0,-0.6,2.8,1.1,i,0.0
Nc1ccc2oc(=O)c(-c3ccccc3)cc2c1,-1.1,i,-1.8,4.2,-13.6,0.6,.,.
Nc1nc2c(ncn2COCCO)c(=O)[nH]1,-0.5,i,16.4,5.8,0.5,-1.8,.,.
SMILES,ABHD5-PLIN5 inh,Myeloid diff 2,H9c2 protect,HGIII-sPLA2 inh,Rtt109 HAT inh,DAGLB inh,Myeloid diff CP1,GFP autofluor
Cc1c(N=C2NN=C(c3c[nH]c4ccccc34)CS2)c(=O)n(-c2ccccc2)n1C,4.4,+,-3.1,0.2,10.6,1.6,i,4.7
COc1ccc(/C=C/C(=O)Nc2ccc(C)c(S(=O)(=O)N3CCOCC3)c2)cc1,5.1,i,-2.6,-16.6,-1.2,-4.2,i,0.0
COc1ccc(C2SCC(=O)N2c2c(C)n(C)n(-c3ccccc3)c2=O)cc1OC (stereo unspecified),3.2,+,2.2,-2.9,5.4,-1.6,i,0.3
Cc1ccccc1NS(=O)(=O)c1ccc(OCC(=O)N2CCCCC2)cc1,15.6,+,-0.1,-6.4,-2.5,2.6,i,0.0
NS(=O)(=O)c1ccc(CCNC(=O)CCc2nc3ccccc3s2)cc1,-9.2,i,-1.3,-0.2,0.7,-0.5,.,.
NNC(=O)c1ccc(CSc2cccc3cccnc23)cc1,1.2,i,-6.1,1.6,2.9,-7.5,i,0.3
COc1ccc(-n2c(C)cc(C(=O)COC(=O)Cc3n[nH]c(=O)c4ccccc34)c2C)cc1,-7.9,?,35.0,-14.4,6.1,-2.7,.,.
CCOc1ccc(S(=O)(=O)Nc2ccccc2C(=O)N(C)C2CCN(C)CC2)cc1,9.2,i,5.6,9.1,-4.5,0.2,i,0.0
Cn1cc(-c2cccc(C(F)(F)F)c2)cc(C#N)c1=O,-5.8,+,2.8,2.8,-11.4,-1.6,i,0.0
COc1ccc([C@H]2CC(=O)C[C@@H](CCn3cc(Cc4ccccc4)nn3)O2)cc1,-0.8,i,.,-2.0,.,.,.,.
Cc1cccc(Cn2c(NCCO)nc3c2c(=O)n(C)c(=O)n3C)c1,6.7,+,-3.4,15.4,11.2,2.2,i,0.5
CCOC(=O)c1cc2sc(C)cc2n1CCCN1C(=O)c2ccccc2C1=O,-1.9,i,3.5,6.3,-11.6,-5.0,.,.
COc1ccc(N2CC(C(=O)Nc3nnc(SCC(=O)NC4CCCC4)s3)CC2=O)cc1 (stereo unspecified),2.2,i,-3.2,8.0,2.2,2.2,.,.
CC(C)CNC(=O)C1(C)CCCN1Cc1ccc(OC(F)(F)F)cc1 (stereo unspecified),-5.6,i,-9.2,9.1,.,.,.,.
Cc1cc(/C=C(\C#N)C(=O)O)c(C)n1CC(C)C,1.1,+,-8.3,0.5,10.8,0.7,i,0.6
CCN(CC)c1ccc(N=C2C(=O)Nc3ccccc32)cc1,-9.3,i,-11.6,10.1,-4.1,1.8,i,3.7*
O=C(/C=C/c1cccc(F)c1)Nc1cc(S(=O)(=O)N2CCOCC2)ccc1Cl,-4.8,i,0.4,-7.3,3.2,-2.1,i,0.0
